RGS4 inh = human RGS4 inhibition. P49798. AID 504845. 0.039% of 390,000 active. Transcreener GDP fluorescence polarization, RGS4-accelerated GTP hydrolysis. Potency, µM (series often up to 114 µM), actives largely listed as inhibitors; active = well fitted inhibition curve with a large enough effect; inconclusive = small, poorly fitted or top-dose-only effect; inactive = no such curve, though single readings can be large or run the other way; also: nearly all actives have a fitted effect of over 75% in size
Target sequence (P49798 whole entry, looked up): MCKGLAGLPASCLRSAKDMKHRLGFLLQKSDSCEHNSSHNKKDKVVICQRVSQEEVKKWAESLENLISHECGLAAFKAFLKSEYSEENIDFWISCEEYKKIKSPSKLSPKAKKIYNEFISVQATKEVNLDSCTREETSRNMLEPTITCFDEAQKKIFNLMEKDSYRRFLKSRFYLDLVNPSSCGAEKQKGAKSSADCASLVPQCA
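MLSMR compounds (23 nl, pin-transferred) preincubated 10 min at room temperature with a 500nM (2x) first reagent, then RGS4 at 900nM (2x) plus Transcreener GDP mix added; fluorescence polarization (620/688 nm) read before and after 90 min at 30 °C.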
DRD3 antagonist = antagonists of human D3 dopamine receptor. 2.5% of 360,000 active. max response, negative = inhibition, %. P35462. D3R cells, DiscoveRx beta-arrestin luminescence, antagonist mode; hits give low values; in the data active = max response below about -50%; inconclusive = no clear call, values can overlap the other calls
Target sequence (P35462 whole entry, looked up): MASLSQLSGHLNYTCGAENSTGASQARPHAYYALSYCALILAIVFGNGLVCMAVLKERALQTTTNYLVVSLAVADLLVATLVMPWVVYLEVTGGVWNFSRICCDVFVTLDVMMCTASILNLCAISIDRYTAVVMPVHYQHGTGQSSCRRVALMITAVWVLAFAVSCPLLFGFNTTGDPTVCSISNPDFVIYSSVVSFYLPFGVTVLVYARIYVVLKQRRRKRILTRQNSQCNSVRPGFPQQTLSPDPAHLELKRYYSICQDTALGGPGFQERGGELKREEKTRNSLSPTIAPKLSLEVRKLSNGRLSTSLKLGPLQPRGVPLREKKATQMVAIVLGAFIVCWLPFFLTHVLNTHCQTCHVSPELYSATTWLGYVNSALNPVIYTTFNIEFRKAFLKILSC
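Cells expressing the human receptor were seeded at 1500 cells/well, incubated overnight at 37 degrees C in 5% CO2, then exposed to library compounds with dopamine controls for 90 minutes at 37 degrees C before luminescent detection.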
pAkt inh = inhibitors of Akt phosphorylation; Neuro2A IGF-stimulated pAkt S473 HTRF, 20 min; hits give low values; activity change, % for hits at 50 µM; 0.32% of 360,000 active; in the data active = activity change below about -80%; inconclusive = mostly about -51% to -80%
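Neuro2A cells in DMEM with 0.5% FBS, overnight at 37 deg C, given compound at single 50 µM final, then IGF (6 nM final) for 20 min at 37 deg C. Lysed; phospho-Akt Ser473 by HTRF after 24 h, 665/615 ratio.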
PI4K2A block = blocks human PI4K2A kinase activity. Q9BTU6. purified PI4K2A, ADP-Glo luminescence, 1 h; hits give low values. activity change, negative = inhibition, % at 76.9 µM. 0.13% of 420,000 active; in the data active = activity change below about -50%; inconclusive = mostly about -30% to -49%
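Compounds are screened against recombinant PI4K2A using PI as substrate and ATP, the latter dispensed at 300 microM. Reactions run one hour at ambient temperature before ADP-Glo detection; full inhibition defined by wells lacking enzyme.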
D3 ag = D3 dopamine receptor (human) agonism; P35462; D3R DiscoveRx beta-arrestin cells, luminescence, 90 min; max activation, %; 0.58% of 410,000 active; AID 652048; in the data active = max activation above about 30%
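Agonist-mode cell screen: cells plated at 1500/well and incubated overnight at 37 °C, then exposed to library compounds for 90 min at 37 °C. Detection reagent was added for 30–60 min at room temperature, and luminescence was read.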
LDHA block = blocks human lactate dehydrogenase A; P00338; purified LDHA, NADH/diaphorase-resazurin fluorescence; hits give low values; activity change, % (values are at about 110 or 230 µM); 0.15% of 480,000 active; AID 1347041; in the data active = activity change below about -30%; inconclusive = mostly about -25% to -30%
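Human LDH5 at 2 nM final in Tris HCl pH 7.4 with 0.06 mM NADH and 0.2 mM pyruvate, reacted 5 minutes at room temperature. Remaining NADH coupled via diaphorase/resazurin; resorufin fluorescence read at 0 and 20 minutes, normalized to enzyme-free and DMSO wells.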
A number is an active result; [ ] = remark or other dose. This is a sample that favours compounds with a hit; in the whole collection about 2.8% have one here.

How did Cc1ccsc1/C=N/n1c(-c2ccccc2)n[nH]c1=S do in these assays?
RGS4 inh: inconclusive; DRD3 antagonist: inactive; pAkt inh: inactive; PI4K2A block: inactive; D3 ag: inactive; LDHA block: inactive

What do the screens show for `CC(CCc1ccc(O)cc1)NCCc1ccc(O)c(O)c1` (centres undefined)?
RGS4 inh: inactive; DRD3 antagonist: inactive; pAkt inh: inactive; PI4K2A block: inactive; D3 ag: 108; LDHA block: inactive

How did COc1cccc(-n2c(C)c(C)c3c2ncn2nc(-c4cccs4)nc32)c1 do in these assays?
LDHA block: -36.0

Results for COc1ccc(-c2nnn(CC(=O)N(Cc3ccc(F)cc3)C(C(=O)NC3CCCC3)c3ccc(F)cc3)n2)cc1 (centres undefined) ?
RGS4 inh: inactive; DRD3 antagonist: -60; pAkt inh: inactive; PI4K2A block: inactive; D3 ag: inactive; LDHA block: inactive

How did COc1ccc2c(c1)CCC1C2=NN(/C(C)=C/C(C)=O)C1c1cccc(F)c1 (centres undefined) do in these assays?
RGS4 inh: inactive; DRD3 antagonist: -58; pAkt inh: inactive; PI4K2A block: inactive; D3 ag: inactive; LDHA block: inactive

How did Cc1cccc(OCC(=O)Nc2ccc3c(c2)nc(CN2CCCCC2)n3C)c1 do in these assays?
RGS4 inh: inactive; DRD3 antagonist: -92; pAkt inh: inactive; PI4K2A block: inactive; D3 ag: inactive; LDHA block: inactive

How did COC(=O)c1cc(Cc2ccccc2)ccc1O do in these assays?
LDHA block: inactive

What do the screens show for `CC(C)C(O)(C#CCN1CCCCCC1)c1ccccc1` (centres undefined)?
RGS4 inh: inactive; DRD3 antagonist: -60; pAkt inh: inactive; PI4K2A block: inactive; D3 ag: inactive; LDHA block: inactive

What do the screens show for `c1ccc(-c2nn3c(C4CCCCC4)nnc3s2)cc1`?
RGS4 inh: inactive; DRD3 antagonist: inactive; pAkt inh: -114%; PI4K2A block: inactive; D3 ag: inactive; LDHA block: inactive

How did CCc1ccc(NC(=O)N2CCc3cc(S(=O)(=O)N4CCC(C)CC4)ccc32)cc1 do in these assays?
LDHA block: inactive

How did N#Cc1cc2ccccc2nc1SCc1cccnc1 do in these assays?
RGS4 inh: inactive; DRD3 antagonist: -83; pAkt inh: inconclusive; PI4K2A block: inactive; D3 ag: inactive; LDHA block: inactive

What do the screens show for `CC(=O)NC(CC(C)C)C(=O)NC(Cc1ccccc1)C(=O)CCl` (centres undefined)?
RGS4 inh: inactive; DRD3 antagonist: inconclusive; pAkt inh: inactive; PI4K2A block: inactive; D3 ag: inactive; LDHA block: inactive

What do the screens show for `Cc1ccc(N2CCN(C(=O)C3CCCN(c4ncnc5c4nc4n5CCCCC4)C3)CC2)c(C)c1` (centres undefined)?
RGS4 inh: inactive; DRD3 antagonist: inactive; pAkt inh: inactive; PI4K2A block: inactive; D3 ag: inactive; LDHA block: inactive

Results for Cc1ccc(C(=O)O)cc1NC(=O)c1cccc(C(=O)Nc2cc(C(=O)O)ccc2C)c1 ?
LDHA block: inactive

How did COc1ccc(-c2cc(Nc3cccc(OC)c3)nc(C)n2)cc1 do in these assays?
LDHA block: inactive

Results for CCN1CCCC1CNC(=O)c1n[nH]c(=O)c2ccccc12 (centres undefined) ?
LDHA block: inactive

Results for CCCCCCCC(=O)Nc1cc(C(=O)NCCC)ccc1N1CCC2(CC1)CC(c1ccccc1)=NO2 ?
RGS4 inh: inactive; DRD3 antagonist: -119; pAkt inh: inactive; PI4K2A block: inactive; D3 ag: 48; LDHA block: inactive

How did Oc1ccc(-c2cnc3c(Nc4cccc(OC(F)(F)C(F)F)c4)nccn23)cc1 do in these assays?
DRD3 antagonist: inactive; pAkt inh: inactive; PI4K2A block: inactive; D3 ag: inactive; LDHA block: inactive

What do the screens show for `COc1ccc(-c2cc(C(=O)NCCN3CCOCC3)c3ccccc3n2)c(OC)c1`?
RGS4 inh: inactive; DRD3 antagonist: -55; pAkt inh: inactive; PI4K2A block: inactive; D3 ag: inactive; LDHA block: inactive

Results for COc1ccc([N+](=O)[O-])cc1NC(=O)CCN1CCN(c2ccccc2)CC1 ?
RGS4 inh: inactive; DRD3 antagonist: inactive; pAkt inh: inactive; PI4K2A block: inactive; D3 ag: 75; LDHA block: inactive

How did COCCCNc1nc2ccccc2nc1NS(=O)(=O)c1cccs1 do in these assays?
RGS4 inh: inactive; DRD3 antagonist: -63.9; pAkt inh: inactive; PI4K2A block: inactive; D3 ag: inactive; LDHA block: inactive

Results for COc1ccc(C(CNC(=O)COc2ccc(F)cc2Cl)N2CCCCC2)cc1 (centres undefined) ?
RGS4 inh: inactive; DRD3 antagonist: inactive; pAkt inh: inactive; PI4K2A block: inactive; D3 ag: inactive; LDHA block: inactive

Results for Cc1ccc(/C=C/C(=O)c2cc(Br)ccc2OC(=O)c2ccco2)cc1 ?
RGS4 inh: inactive[11.4 µM]; DRD3 antagonist: inactive; pAkt inh: inactive; PI4K2A block: inactive; D3 ag: inactive; LDHA block: inactive

What do the screens show for `COCCN(Cc1cccs1)C(=O)COc1ccc2c(C)cc(=O)oc2c1`?
LDHA block: inactive

Results for Cc1nc(SCC(=O)N2c3ccccc3NC(=O)CC2C)c2c(C)c(C)sc2n1 (centres undefined) ?
RGS4 inh: inactive; DRD3 antagonist: inactive; pAkt inh: inactive; PI4K2A block: inactive; D3 ag: inactive; LDHA block: inactive

Results for COc1ccc(-c2nnc3sc(-c4cc(C(C)(C)C)nn4C)nn23)cc1OC ?
LDHA block: inactive

What do the screens show for `COCCN1C(=O)N[C@@H](c2cccs2)C(C(C)=O)=C1C`?
RGS4 inh: inactive; DRD3 antagonist: inactive; pAkt inh: inactive; PI4K2A block: inactive; D3 ag: 35.3; LDHA block: inactive

Results for COc1ccc(Nc2ncc(C(=O)Nc3cc(Cl)ccc3OC)c3ccccc23)cc1 ?
LDHA block: inactive

Results for O=C(c1cccc(OC(F)F)c1)n1ccccc1=NC1CCCCC1 ?
LDHA block: inactive
